Test results published in PubChem BioAssay.
A number with no mark means an inactive call. Rule as the data show it, unless noted: active = inhibition above about 30%; inactive = the rest.

Test: yeast transport mutant growth inhibition pilot in 384-well plates, post-Golgi transport modulator project (AID 636; in the data active = inhibition above about 31%)
Details: absorbance 615 nm, about 18 h, stronger effect = higher value

Row | SMILES | inhibition
1 | CCOC(=O)C1CCCN(C(=O)c2cccs2)C1 (stereo not given) | -6.18%
2 | O=C(CSc1nnc(-c2ccccc2)o1)N1CCN(c2ccccc2)CC1 | -4.53%
3 | CCOC(=O)N1CCN(C(=O)Nc2ccc3oc(C)nc3c2)CC1 | -2.63%
4 | O=C(CSc1nc2ccccc2o1)N1CCN(c2ccc(Cl)cc2)CC1 | -1.56%
5 | CCCC(=O)N1CCN(c2ccc(NC(=O)c3ccc(Br)o3)cc2)CC1 | 1.58%
6 | COC(=O)c1[nH]c(C)c(/C(O)=C2\C(=O)C(=O)N(CCCN3CCOCC3)C2c2ccccn2)c1C (stereo not given) | -0.53%
7 | CCn1c(CSc2nc(C)cc(C)n2)nnc1SCC(=O)Nc1ccccc1 | -4.27%
8 | CN(C)c1oc(-c2ccccc2Cl)nc1C#N | -3.33%
9 | Cc1ccccc1C(=O)N1CCC(C(=O)Nc2ccc(S(=O)(=O)N3CCCC3)cc2)CC1 | -4.55%
10 | Cc1ccc(-c2[nH]nc3c2C(c2ccoc2)C(C#N)=C(N)O3)cc1C (stereo not given) | -1.45%
11 | CCOC(=O)CN(C)Cc1c[nH]c2ccccc12 | -4.47%
12 | Cc1cccc(-n2ncc3c(NCc4ccccn4)ncnc32)c1 | -1.17%
13 | CCCCOc1ccc(C(=O)Nc2ccc(N3CCN(C(=O)C(C)C)CC3)cc2)cc1 | -3.55%
14 | COc1ccc(N(CC(=O)Nc2ccc(F)c(Cl)c2)S(=O)(=O)c2c(C)noc2C)cc1 | -1.07%
15 | O=C(c1ccc(-c2ccccc2)cc1)N1CCC(C(=O)N2CCCC2)CC1 | -6.67%
16 | COc1ccccc1NC1=NC2(CCCC2)N=C(N)N1 | -2.6%
17 | c1ccc(OCc2nc3ccccc3[nH]2)cc1 | -3.6%
18 | CS(=O)(=O)N(CC(=O)NC1CC1)c1cccc(F)c1 | -5.19%
19 | O=C(NCc1ccco1)C1Cc2ccccc2CN1S(=O)(=O)c1ccccc1F (stereo not given) | -1.95%
20 | Oc1cccc2ccc(Nc3ccccn3)nc12 | -4.16%

Row | SMILES | inhibition
21 | Cc1ccccc1NS(=O)(=O)c1ccc(NC(=O)c2ccco2)cc1 | -2.34%
22 | CC(=O)c1c(C)[nH]c(C(=O)NC2=NCCS2)c1C | -3.51%
23 | Nc1nc(SCc2ccc(Cl)cc2Cl)n[nH]1 | -7.47%
24 | O=C(Nc1ccccc1C(=O)N1CCOCC1)c1ccncc1 | -1.43%
25 | O=C1c2cccnc2C(=O)N1c1cccc(-c2nc3ccccc3o2)c1 | -6.27%
26 | CCOc1ccc(N(C)S(=O)(=O)c2ccc3[nH]cc(C(=O)NCC4CCCO4)c(=O)c3c2)cc1 (stereo not given) | -2.86%
27 | Cc1cc(=O)oc2c(CN3CCN(C)CC3)c(O)c(Cl)cc12 | -6.05%
28 | Cn1c(=O)c2ccccc2n(Cc2ccccc2F)c1=O | -0.66%
29 | COc1ccc(OC)c(-c2nc3c(C)n[nH]c(=O)c3[nH]2)c1 | -6.13%
30 | COc1ccc(CN(C(=O)CSc2nnc(-c3ccccc3F)o2)c2ccc(F)cc2)cc1 | -5.2%
31 | COc1ccccc1C(=O)Nc1c2c(nn1-c1cccc(C)c1C)CS(=O)(=O)C2 | -4.13%
32 | Cc1cccc(NC(=O)CCn2ccnc2C)c1 | -1.95%
33 | O=c1oc(-c2ccco2)nc2ccccc12 | -0.78%
34 | COCC(=O)N(Cc1ccccc1)c1ccccn1 | -5.32%
35 | Nc1cc(C(=O)O)ccc1Nc1ccccc1 | -5.06%
36 | O=C1c2ccccc2C(=O)N1CCC(=O)N1CCc2ccccc21 | -4.53%
37 | Cc1cc(C)n(Cc2nc3ccccc3n2C)n1 | 0.52%
38 | CC(C)c1ccc(NC(=O)C2CC(=O)N(C(C)C)C2)cc1 (stereo not given) | -2.34%
39 | CSc1nsc(SCC(=O)N2CCc3ccccc32)n1 | -6.05%
40 | CC(Sc1nnc(-c2cc3ccccc3o2)n1-c1ccccc1)C(=O)O (stereo not given) | -5.84%

Test: growth suppression of yeast trafficking mutant, preliminary HTS, modulators of trafficking downstream of Golgi apparatus project, 1536-format plate, OD 615 nm (AID 637)
Details: yeast transport mutant growth, absorbance 615 nm, 18 h; stronger effect = higher value

Row | SMILES | inhibition
41 | CCOC(=O)C1CCCN(C(=O)c2cccs2)C1 (stereo not given) | 0.48%
42 | O=C(CSc1nnc(-c2ccccc2)o1)N1CCN(c2ccccc2)CC1 | 1.75%
43 | CCOC(=O)N1CCN(C(=O)Nc2ccc3oc(C)nc3c2)CC1 | 0%
44 | O=C(CSc1nc2ccccc2o1)N1CCN(c2ccc(Cl)cc2)CC1 | 6.35%
45 | CCCC(=O)N1CCN(c2ccc(NC(=O)c3ccc(Br)o3)cc2)CC1 | -2.22%
46 | COC(=O)c1[nH]c(C)c(/C(O)=C2\C(=O)C(=O)N(CCCN3CCOCC3)C2c2ccccn2)c1C (stereo not given) | -4.6%
47 | CCn1c(CSc2nc(C)cc(C)n2)nnc1SCC(=O)Nc1ccccc1 | -3.02%
48 | CN(C)c1oc(-c2ccccc2Cl)nc1C#N | 3.97%
49 | Cc1ccccc1C(=O)N1CCC(C(=O)Nc2ccc(S(=O)(=O)N3CCCC3)cc2)CC1 | -3.49%
50 | Cc1ccc(-c2[nH]nc3c2C(c2ccoc2)C(C#N)=C(N)O3)cc1C (stereo not given) | -1.27%
51 | CCOC(=O)CN(C)Cc1c[nH]c2ccccc12 | 7.14%
52 | Cc1cccc(-n2ncc3c(NCc4ccccn4)ncnc32)c1 | -4.6%
53 | CCCCOc1ccc(C(=O)Nc2ccc(N3CCN(C(=O)C(C)C)CC3)cc2)cc1 | 2.22%
54 | COc1ccc(N(CC(=O)Nc2ccc(F)c(Cl)c2)S(=O)(=O)c2c(C)noc2C)cc1 | -6.83%
55 | O=C(c1ccc(-c2ccccc2)cc1)N1CCC(C(=O)N2CCCC2)CC1 | 5.71%
56 | COc1ccccc1NC1=NC2(CCCC2)N=C(N)N1 | 3.02%
57 | c1ccc(OCc2nc3ccccc3[nH]2)cc1 | -4.13%
58 | CS(=O)(=O)N(CC(=O)NC1CC1)c1cccc(F)c1 | 0%
59 | O=C(NCc1ccco1)C1Cc2ccccc2CN1S(=O)(=O)c1ccccc1F (stereo not given) | 1.27%
60 | Oc1cccc2ccc(Nc3ccccn3)nc12 | 2.22%

Row | SMILES | inhibition
61 | Cc1ccccc1NS(=O)(=O)c1ccc(NC(=O)c2ccco2)cc1 | -2.38%
62 | CC(=O)c1c(C)[nH]c(C(=O)NC2=NCCS2)c1C | -5.4%
63 | Nc1nc(SCc2ccc(Cl)cc2Cl)n[nH]1 | 0.79%
64 | O=C(Nc1ccccc1C(=O)N1CCOCC1)c1ccncc1 | -2.22%
65 | O=C1c2cccnc2C(=O)N1c1cccc(-c2nc3ccccc3o2)c1 | 3.65%
66 | CCOc1ccc(N(C)S(=O)(=O)c2ccc3[nH]cc(C(=O)NCC4CCCO4)c(=O)c3c2)cc1 (stereo not given) | -3.17%
67 | Cc1cc(=O)oc2c(CN3CCN(C)CC3)c(O)c(Cl)cc12 | -0.95%
68 | Cn1c(=O)c2ccccc2n(Cc2ccccc2F)c1=O | 1.75%
69 | COc1ccc(OC)c(-c2nc3c(C)n[nH]c(=O)c3[nH]2)c1 | -0.95%
70 | COc1ccc(CN(C(=O)CSc2nnc(-c3ccccc3F)o2)c2ccc(F)cc2)cc1 | 2.7%
71 | COc1ccccc1C(=O)Nc1c2c(nn1-c1cccc(C)c1C)CS(=O)(=O)C2 | 1.94%
72 | Cc1cccc(NC(=O)CCn2ccnc2C)c1 | 0.79%
73 | O=c1oc(-c2ccco2)nc2ccccc12 | -2.22%
74 | COCC(=O)N(Cc1ccccc1)c1ccccn1 | 9.37%
75 | Nc1cc(C(=O)O)ccc1Nc1ccccc1 | 2.38%
76 | O=C1c2ccccc2C(=O)N1CCC(=O)N1CCc2ccccc21 | 5.08%
77 | Cc1cc(C)n(Cc2nc3ccccc3n2C)n1 | 4.92%
78 | CC(C)c1ccc(NC(=O)C2CC(=O)N(C(C)C)C2)cc1 (stereo not given) | -2.86%
79 | CSc1nsc(SCC(=O)N2CCc3ccccc32)n1 | 3.33%
80 | CC(Sc1nnc(-c2cc3ccccc3o2)n1-c1ccccc1)C(=O)O (stereo not given) | 2.38%
